Laboratory results from PubChem BioAssay AID1645860 (Buhrlage Lab, Dana-Farber Cancer Institute and Novartis …, 2021).
In all, about 47,000 compounds went through this assay and about 2,500 (5.3%) were called active. Shown is part of a subset that was picked to be rich in actives. A number with no mark means an inactive call. Cut-off read from the data, not from the text of the source: active = inhibition above about 30%; inactive = the rest.

The compounds below were run against Ubiquitin carboxyl-terminal hydrolase 30 (Homo sapiens) (UniProt Q70CQ3) (assay: blocks human USP30 ubiquitin-rhodamine cleavage (AID 1645860)). Settings: purified USP30, Ub-rhodamine cleavage fluorescence; at 25 µM; hits give high values.
Sequence of Ubiquitin carboxyl-terminal hydrolase 30 (Homo sapiens) (Q70CQ3 whole entry, looked up): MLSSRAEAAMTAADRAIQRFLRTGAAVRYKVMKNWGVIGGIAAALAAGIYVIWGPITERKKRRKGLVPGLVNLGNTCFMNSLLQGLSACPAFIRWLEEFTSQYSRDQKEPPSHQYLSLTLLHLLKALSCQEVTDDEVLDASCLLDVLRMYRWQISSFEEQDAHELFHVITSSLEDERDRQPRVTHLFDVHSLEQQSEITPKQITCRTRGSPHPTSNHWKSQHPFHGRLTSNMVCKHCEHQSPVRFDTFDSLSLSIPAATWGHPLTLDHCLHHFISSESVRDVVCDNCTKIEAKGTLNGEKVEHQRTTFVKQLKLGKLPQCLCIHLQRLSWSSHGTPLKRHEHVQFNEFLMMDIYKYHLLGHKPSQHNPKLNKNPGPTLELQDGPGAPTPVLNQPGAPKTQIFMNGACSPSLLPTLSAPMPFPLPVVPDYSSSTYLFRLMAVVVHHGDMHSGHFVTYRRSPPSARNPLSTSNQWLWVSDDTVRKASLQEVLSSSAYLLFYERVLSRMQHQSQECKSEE

Row | SMILES | inhibition
1 | COc1cccc(NC(=O)Cn2c(C)cc(C)c2-c2nc(C(C)C)no2)c1 | -10.3%
2 | Cn1nnc2c1CCN(C(=O)C1CCC1)C2COCc1ccccc1 (stereo unspecified) | -10.7%
3 | O=c1c(S(=O)(=O)c2cc(F)cc(F)c2)c[nH]c2ccc(F)cc12 | -13.9%
4 | Cc1nnc(NCc2ccc(Cl)cc2)[nH]c1=O | 26%
5 | Cc1ccc(Cn2cc(-c3noc(-c4ccccn4)n3)nn2)cc1 | 15%
6 | CC(=O)CCC(=O)Nc1ccc(-c2nnc3n2CCCCC3)cc1 | -1.55%
7 | O=C(COC(=O)c1ccc(F)c(S(=O)(=O)N2CCOCC2)c1)NCc1ccc2c(c1)OCO2 | -3.24%
8 | CNc1cc(C2CCCN2C(=O)c2cc3c([nH]c2=O)CCC3)ccn1 (stereo unspecified) | -20.8%
9 | CCC(C(=O)Nc1ccc(-c2cn3cccnc3n2)cc1)c1ccccc1 (stereo unspecified) | -89.6%
10 | O=c1c2cnc(N3CCCC3)nc2ccn1-c1ccccc1 | 31% (active)
11 | COc1ccccc1NC(=O)c1cccc(S(=O)(=O)N2CCc3ccccc32)c1 | -7.37%
12 | Cc1ccc(Cn2cc(-c3noc(-c4ccc[nH]4)n3)nn2)cc1 | 65% (active)
13 | Clc1ccc(C2NC3=NCN(Cc4ccco4)CN3c3nc4ccccc4n32)cc1 (stereo unspecified) | 36.4% (active)
14 | CN1C(=O)C(C)(C)COc2ccc(NS(=O)(=O)c3ccccc3Cl)cc21 | 0.732%
15 | COc1ccccc1NC(=O)NCc1cnn2ccccc12 | 14.1%
16 | Cc1nc2cc3c(cc2n1CC(=O)NCCc1ccccc1)OCCO3 | -5.99%
17 | Clc1ccc(C[n+]2cc(-c3ccc(Cl)cc3)n3c2CCC3)cc1 | 34.1% (active)
18 | COc1ccc(NC(=O)C(C)c2c(C)n[nH]c2C)cc1 (stereo unspecified) | 23.5%
19 | Cc1nc(-c2ccc(C(=O)NCc3ccc4c(c3)OCO4)cc2)cs1 | 46.2% (active)
20 | CCCc1cc(=O)oc2cc(OCC(=O)NCc3ccc(OC)cc3)ccc12 | 62.1% (active)
21 | Cc1nc2ccccc2c(=O)n1CC(=O)N1CCCc2ccccc21 | 17.4%
22 | Cc1cc2oc(=O)cc(CN3CCN(Cc4ccccc4)CC3)c2cc1C | 3.27%

Row | SMILES | inhibition
23 | O=C(c1cnc2sc3c(n2c1=O)CCC3)N1CCCCC1 | -37.1%
24 | O=S(=O)(c1ccccc1)N1CCC(n2cnnc2-c2ccccc2)CC1 | -0.303%
25 | Cc1ccc(CNC(=O)c2nc(-c3cn(-c4ccc(Br)cc4)nc3C)no2)o1 | 30.2% (active)
26 | Cc1ccc(CCNCc2c(C(=O)O)n(C)c3ccccc23)cc1 | -4.51%
27 | CSCC[C@H](NC(=O)N1CCn2c1nc1ccccc12)C(=O)NCc1ccc2c(c1)OCO2 | 43.3% (active)
28 | C[C@@H]1O[C@@H](OC2[C@H](Oc3cc(O)c4c(c3)OC(c3ccc(O)cc3)CC4=O)O[C@H](CO)[C@@H](O)[C@@H]2O)[C@H](O)[C@H](O)[C@H]1O (stereo partly specified) | 33% (active)
29 | CC(C)(C)C(=O)Cn1c(=O)n(Cc2ccco2)c(=O)c2ccccc21 | 1.71%
30 | Cc1oc(-c2ccccc2)nc1C(=O)N(C)Cc1cccc(Cl)c1Cl | -7.53%
31 | CCN1CCN(S(=O)(=O)c2ccc3c(c2)CC(C)N3C(=O)C2CC2)CC1 (stereo unspecified) | 2.83%
32 | COc1ccc(CCNC(=O)Cn2c(=O)n(CC3CCC(C(=O)NC4CCCC4)CC3)c(=O)c3ccccc32)cc1OC (stereo unspecified) | 16.9%
33 | O=c1c2[nH]c3ccc(Cl)cc3c2ncn1Cc1cccnc1 | -14.2%
34 | COc1ccc2ncc(S(=O)(=O)c3ccccc3)c(N3CCOCC3)c2c1 | -25.7%
35 | CCOc1ccc(N(CC(=O)Nc2ccc(S(=O)(=O)Nc3cc(C)ccc3C)cc2)S(C)(=O)=O)cc1 | 1.87%
36 | COc1cccc(NS(=O)(=O)c2ccc(-c3coc(C)n3)cc2)c1 | -18.4%
37 | Cc1ccc(NC(=O)CCOc2ccccc2)cc1S(=O)(=O)Nc1ccccc1Cl | 30.4% (active)
38 | COc1ccccc1NC(=O)Nc1ccc(CCc2nc3ccccc3[nH]2)cc1 | -27.4%
39 | CC(C)(C)n1nc(C2CC2)c(Br)c1NC(=O)c1ccccc1F | 35.5% (active)
40 | Cc1ccc(NC(=O)c2ccc3c(c2)N(S(C)(=O)=O)CC3)cc1C | -53.8%
41 | C=C1CC[C@@H]2[C@@]3(C)CCC(=O)C(C)(C)[C@@H]3CC[C@@]2(C)[C@]12Cc1c(c(C)c(C)oc1=O)O2 | 30.3% (active)
42 | c1cc(CNCc2ccc3c(c2)OCO3)ccn1 | 0.888%
43 | COc1cccc(Nc2nc(N3CCCCC3)nc3c2cnn3C)c1 | -24.2%
44 | CCOc1ccc(S(=O)(=O)N2CCCCC2)cc1NC(=O)c1ccc(C#N)cc1 | 11.5%

Row | SMILES | inhibition
45 | O=c1c2cnc(N3CCOCC3)nc2ccn1CCc1ccccc1 | 12.9%
46 | CCn1nnc2c1C(COC)CN(C(=O)CC1=CCCCC1)C2 (stereo unspecified) | -64.1%
47 | CCOc1ccccc1N1CCN(C(=O)c2snc(-c3ccncc3)c2N)CC1 | 1.69%
48 | CCS(=O)(=O)N1CCc2c(nc(C3CCCN3)nc2NC)C1 (stereo unspecified) | -56.6%
49 | CCc1ccccc1N1C(=O)CN(S(C)(=O)=O)CC1(C)C(=O)NC1CCCCC1 (stereo unspecified) | 19.9%
50 | Cc1ccccc1CC(=O)Nc1ccc(-n2ccnc2C)nc1 | -47.4%
51 | CN(C(=O)CSCc1nc(-c2ccc(F)cc2)no1)c1ccc(F)cc1 | -1.42%
52 | CC1CCN(S(=O)(=O)N2CCCC(C(=O)Nc3cc(F)ccc3F)C2)CC1 (stereo unspecified) | 18.2%
53 | CN1CCN(C(=O)C2=NOC3(CCCNC3)C2)C(c2ccccc2)C1 (stereo unspecified) | -3.49%
54 | CCC(=O)c1ccc(OCC(=O)Nc2ccc3c(c2)CCC3)cc1 | -0.468%
55 | COc1ccccc1Nc1nc(-c2cnc(N3CCCC3)nc2C)cc(=O)[nH]1 | 23.2%
56 | Cc1cccc(-c2cccc(C3CCCN(C(=O)c4cnccn4)C3)n2)c1 (stereo unspecified) | -38%
57 | O=C(O)C1(Cc2nc3ccccc3s2)CCCCC1 | 11.5%
58 | O=C([C@H]1CCCO1)N1C[C@H](OCc2cccnc2)[C@H]2COC[C@H]21 | 2.01%
59 | COc1ccc(CCNC(=O)CCCn2c(=O)c3ccccc3n(CC(=O)OCc3ccccc3)c2=O)cc1OC | 64.1% (active)
60 | O=c1c2cnc(N3CCCCC3)nc2ccn1Cc1cccnc1 | 1.8%
61 | CN1CC(=O)N(C2CCCNC2)Cc2c(NC3CCc4ccccc43)ncnc21 (stereo unspecified) | 69.8% (active)
62 | O=C(c1cccnc1)N1CCN(c2cc(-c3ccccc3)[nH]n2)CC1 | 12.7%
63 | COc1ccc(S(=O)(=O)N(C(=O)c2ccccc2)c2ccc3oc4c(c3c2)CCCC4)cc1 | -10.1%
64 | CCC(=O)c1ccc(OCC(=O)Nc2ccc3nc(C)sc3c2)cc1 | -168%
65 | CCc1nnc(-c2csc(S(=O)(=O)NC3CCCCCC3)c2)o1 | 16.4%
66 | Cc1ccc2c(c1)C(c1ccc(F)cc1)N(C(=O)CC1CCCCC1)CC(=O)N2 (stereo unspecified) | 26.9%
